PubChem BioAssay (Tox21)
“And” between values parts separate entries of the source, which are not always exact repeats. Equal values may be shown once. Results filed as inconclusive are left out. A call without a number means that no potency is given here. A structure can be active in one record and inactive in another. The source made the active and inactive calls. Unless noted, the call rests on the fitted dose curve; in most records, active means well fitted curve in the direction sought with a large enough effect in the repeat runs; inconclusive means weak or mixed curves; inactive means no such curve, though single readings can be large; an effect the other way counts as inactive or inconclusive.

Key:
[1] = qHTS assay to identify aromatase inhibitors - cell viability counter screen (AID 743084);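 further: cells stimulated with testosterone during compound exposure; nearly all actives have a fitted effect of over 55% in size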; further: potency means the concentration at half of the fitted maximal effect
[2] = biological target: Aryl hydrocarbon receptor (Homo sapiens) (UniProt P35869); assay: qHTS assay to identify small molecule that activate the aryl hydrocarbon receptor (AhR) signaling pathway (AID 743085);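 further: HG2L7.5c1 human HepG2 liver cells with stably integrated DRE-driven firefly reporter; series mostly up to about 70 µM; nearly all actives have a fitted effect of over 15% in size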
Procedure, shortened: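 Luminescence read-out: ONE-Glo reagent, 30 min at room temperature, in HG2L7.5c1 HepG2 reporter cells treated 24 h at 37C. Viability was measured beforehand by CellTiter-Fluor fluorescence after 30 min at 37C.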

[3] = qHTS assay to identify small molecule that activate the aryl hydrocarbon receptor (AhR) signaling pathway - cell viability counter screen (AID 743086);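 further: HepG2 liver cells carrying the AhR DRE luciferase reporter; series mostly up to about 70 µM; nearly all actives have a fitted effect of over 45% in size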
Procedure, shortened: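 HepG2-AhR-luc (HG2L7.5c1) cells, 4000/well, treated 24 h at 37 C with compound; viability measured as CellTiter-Fluor fluorescence after 30 min in the same wells as the luciferase read.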

[4] = biological target: Peroxisome proliferator-activated receptor gamma (Homo sapiens) (UniProt P37231); assay: qHTS assay to identify small molecule agonists of the peroxisome proliferator-activated receptor gamma (PPARg) signaling pathway (AID 743094; active means well fitted activation curve with a large enough effect in the signal ratio in the repeat runs, not every such curve was filed as active; the % refers to the signal ratio)
Procedure, shortened: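 GeneBLAzer PPARg UAS-bla HEK293H cells were plated, rested 5 h, then exposed to compounds for 17 h at 37C. Beta-lactamase activity was read by LiveBLAzer B/G FRET substrate fluorescence after 1 h at room temperature.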

[5] = qHTS assay to identify small molecule antagonists of the peroxisome proliferator-activated receptor gamma (PPARg) signaling pathway - cell viability counter screen (AID 743194); settings: Potency: co-treated with 50 nM rosiglitazone; further: nearly all actives have a fitted effect of over 55% in size; further: potency means the concentration at half of the fitted maximal effect
Procedure, shortened: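 Cytotoxicity counter screen in PPARg-bla HEK293H cells, same wells as reporter assay. Compounds plus 50 nM rosiglitazone (final) for 17 h at 37 C, then viability read by CellTiter-Glo luminescence.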

[6] = qHTS assay for small molecule agonists of the antioxidant response element (ARE) signaling pathway (AID 743202; active means well fitted activation curve with a large enough effect in the signal ratio in the repeat runs, not every such curve was filed as active; the % refers to the signal ratio)
Procedure, shortened: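 ARE-bla HepG2 cells (beta-lactamase reporter under the antioxidant response element), plated 5 hours, then exposed to compounds 16 hours at 37 C. LiveBLAzer B/G FRET substrate added for 2 hours at room temperature; fluorescence intensity read.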

[7] = qHTS assay for small molecule agonists of the antioxidant response element (ARE) signaling pathway - cell viability counter screen (AID 743203; calls by dose curve; further: nearly all actives have a fitted effect of over 55% in size; further: potency means the concentration at half of the fitted maximal effect)
Procedure, shortened: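 ARE-bla HepG2 cells were plated, rested 5 h at 37C/5% CO2, then exposed to compounds in DMSO for 16 h. Viability was read as CellTiter-Glo luminescence after 30 min at room temperature, in the same wells as the ARE screen.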

[8] = qHTS assay for small molecule activators of the heat shock response signaling pathway - cell viability counter screen (AID 743209); further: nearly all actives have a fitted effect of over 50% in size; further: potency means the concentration at half of the fitted maximal effect
Procedure, shortened: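 HSE-bla HeLa cells plated overnight, then exposed to Tox21 compounds (23 nL in DMSO) for 5 h at 37 C. After the bla reporter read, CellTiter-Glo was added in the same wells and luminescence read after 30 min at room temperature.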

[9] = qHTS assay for small molecule activators of the heat shock response signaling pathway (AID 743210; active means well fitted activation curve with a large enough effect in the signal ratio in the repeat runs, with a control signal flat, not every such curve was filed as active; the % refers to the signal ratio; further: series mostly up to about 63 µM)
Procedure, shortened: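 HSE-bla HeLa cells (beta-lactamase reporter under heat shock response elements), plated overnight, then exposed to compounds 5 h at 37 C; LiveBLAzer B/G FRET substrate added, 2.5 h at room temperature, fluorescence intensity read.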

[10] = qHTS assay to identify small molecule agonists of the peroxisome proliferator-activated receptor delta (PPARd) signaling pathway - cell viability counter screen (AID 743211); further: nearly all actives have a fitted effect of over 55% in size; further: potency means the concentration at half of the fitted maximal effect
Procedure, shortened: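 Read-out: CellTiter-Glo luminescence, 30 min RT, measured in the same wells as the beta-lactamase reporter. Cells: GeneBLAzer PPAR delta UAS-bla HEK293H, 3000 cells/well, compound exposure 17 h at 37C.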

[11] = biological target: Peroxisome proliferator-activated receptor delta (Homo sapiens) (UniProt Q03181); assay: qHTS assay to identify small molecule agonists of the peroxisome proliferator-activated receptor delta (PPARd) signaling pathway (AID 743212; calls by dose curve)
Procedure, shortened: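 GeneBLAzer UAS-bla HEK293H cells carrying a PPARδ construct were exposed to compounds at 37 °C. Beta-lactamase activity was read by FRET fluorescence after 2 h at room temperature with LiveBLAzer B/G substrate.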

[12] = qHTS assay to identify small molecule antagonists of the peroxisome proliferator-activated receptor delta (PPARd) signaling pathway - cell viability counter screen (AID 743213); further: nearly all actives have a fitted effect of over 50% in size; further: potency means the concentration at half of the fitted maximal effect
Procedure, shortened: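 PPARd-bla HEK293H cells were treated with compounds plus agonist L165041 (300 nM final) for 17 h at 37 C. Viability was then read in the same wells by CellTiter-Glo luminescence after 30 min at room temperature.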

[13] = biological target: Peroxisome proliferator-activated receptor delta (Homo sapiens) (UniProt Q03181); assay: qHTS assay to identify small molecule antagonists of the peroxisome proliferator-activated receptor delta (PPARd) signaling pathway (AID 743215; active means well fitted inhibition curve with a large enough effect in the signal ratio in the repeat runs, not every such curve was filed as active; the % refers to the signal ratio;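 further: cells stimulated with agonist L165041 at 300 nM final during compound exposure; series mostly up to about 62 µM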)
Procedure, shortened: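 PPARd-bla HEK293H cells (UAS-bla reporter) preincubated 5 h, then given compound plus 300 nM final L165041 agonist for 17 h at 37 C. Beta-lactamase activity read by LiveBLAzer B/G FRET substrate fluorescence after 2 h at room temperature.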

[14] = qHTS assay to identify small molecule agonists of the farnesoid-X-receptor (FXR) signaling pathway - cell viability counter screen (AID 743218); further: nearly all actives have a fitted effect of over 45% in size; further: potency means the concentration at half of the fitted maximal effect
Procedure, shortened: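 FXR-UAS-bla HEK 293T cells exposed to compounds for 16 h at 37C. Cytotoxicity read in the same wells by CellTiter-Glo luminescence after 30 min at room temperature, following the beta-lactamase FRET read.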

[15] = qHTS assay to identify small molecule antagonists of the farnesoid-X-receptor (FXR) signaling pathway - cell viability counter screen (AID 743221; active means well fitted cell-killing curve with a large enough effect in the repeat runs, not every such curve was filed as active; further: nearly all actives have a fitted effect of over 50% in size; further: potency means the concentration at half of the fitted maximal effect)
Procedure, shortened: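 HEK 293T FXR-bla cells, 5 h pre-incubation; compound + CDCA 50 uM final, 16 h, 37 C; beta-lactamase FRET read first, then CellTiter-Glo luminescence, 30 min RT.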

[16] = biological target: Vitamin D3 receptor (Homo sapiens) (UniProt P11473); assay: qHTS assay to identify small molecule agonists of the vitamin D receptor (VDR) signaling pathway (AID 743222; calls by dose curve)
Procedure, shortened: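 VDR-bla cells plated 4 h at 37 C, then exposed to compounds for 16 h at 37 C. Beta-lactamase reporter activity measured by fluorescence after 2 h room-temperature loading with LiveBLAzer B/G FRET substrate.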

[17] = biological target: Vitamin D3 receptor (Homo sapiens) (UniProt P11473); assay: qHTS assay to identify small molecule antagonists of the vitamin D receptor (VDR) signaling pathway (AID 743223; active means well fitted inhibition curve with a large enough effect in the signal ratio in the repeat runs, not every such curve was filed as active; the % refers to the signal ratio; further: potency means the concentration at half of the fitted maximal effect)
Procedure, shortened: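 Beta-lactamase reporter read-out: FRET substrate fluorescence after 2 h at room temperature, following 16 h exposure of VDR-bla cells to test compound plus 3 nM (final) 1alpha,25-dihydroxyvitamin D3 agonist at 37C.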

[18] = biological target: Bile acid receptor (Homo sapiens) (UniProt Q96RI1); assay: qHTS assay to identify small molecule antagonists of the farnesoid-X-receptor (FXR) signaling pathway (AID 743217; active means well fitted inhibition curve with a large enough effect in the signal ratio in the repeat runs, not every such curve was filed as active; the % refers to the signal ratio)
Procedure, shortened: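 FXR-UAS-bla HEK 293T cells (beta-lactamase reporter) given compound plus chenodeoxycholic acid (50 uM final), 16 h at 37C. LiveBLAzer B/G FRET substrate added for 2 h at room temperature; fluorescence read.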

[19] = biological target: Peroxisome proliferator-activated receptor gamma (Homo sapiens) (UniProt P37231); assay: qHTS assay to identify small molecule antagonists of the peroxisome proliferator-activated receptor gamma (PPARg) signaling pathway (AID 743191; calls by dose curve; further: series mostly up to about 63 µM; nearly all actives have a fitted effect of over 30% in size)
Procedure, shortened: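 GeneBLAzer PPARg UAS-bla HEK293H cells, 5 h post-plating, exposed to compounds 17 h at 37C. LiveBLAzer B/G FRET substrate added for 1 h at room temperature; beta-lactamase reporter read by fluorescence intensity.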

[20] = biological target: Bile acid receptor (Homo sapiens) (UniProt Q96RI1); assay: qHTS assay to identify small molecule agonists of the farnesoid-X-receptor (FXR) signaling pathway (AID 743220; active means well fitted activation curve with a large enough effect in the signal ratio in the repeat runs, not every such curve was filed as active; the % refers to the signal ratio)
Procedure, shortened: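 Beta-lactamase reporter under UAS control in GeneBLAzer FXR HEK 293T cells (5000/well) measured with LiveBLAzer FRET substrate after 2 h at room temperature. Compound exposure lasted 16 h at 37C.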

Vitamin D3 receptor (Homo sapiens), sequence (P11473 whole entry, looked up): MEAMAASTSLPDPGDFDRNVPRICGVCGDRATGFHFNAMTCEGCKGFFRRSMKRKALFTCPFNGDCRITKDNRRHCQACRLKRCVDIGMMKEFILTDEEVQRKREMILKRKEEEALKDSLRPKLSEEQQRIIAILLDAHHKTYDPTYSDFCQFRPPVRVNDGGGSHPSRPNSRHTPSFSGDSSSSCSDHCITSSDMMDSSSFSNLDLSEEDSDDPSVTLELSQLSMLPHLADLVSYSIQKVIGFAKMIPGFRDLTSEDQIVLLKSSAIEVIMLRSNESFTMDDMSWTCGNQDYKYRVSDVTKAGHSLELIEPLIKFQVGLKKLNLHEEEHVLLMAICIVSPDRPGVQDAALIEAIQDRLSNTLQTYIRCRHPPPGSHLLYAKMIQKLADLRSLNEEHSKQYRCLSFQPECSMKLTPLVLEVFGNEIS
Aryl hydrocarbon receptor (Homo sapiens), sequence (P35869 whole entry, looked up): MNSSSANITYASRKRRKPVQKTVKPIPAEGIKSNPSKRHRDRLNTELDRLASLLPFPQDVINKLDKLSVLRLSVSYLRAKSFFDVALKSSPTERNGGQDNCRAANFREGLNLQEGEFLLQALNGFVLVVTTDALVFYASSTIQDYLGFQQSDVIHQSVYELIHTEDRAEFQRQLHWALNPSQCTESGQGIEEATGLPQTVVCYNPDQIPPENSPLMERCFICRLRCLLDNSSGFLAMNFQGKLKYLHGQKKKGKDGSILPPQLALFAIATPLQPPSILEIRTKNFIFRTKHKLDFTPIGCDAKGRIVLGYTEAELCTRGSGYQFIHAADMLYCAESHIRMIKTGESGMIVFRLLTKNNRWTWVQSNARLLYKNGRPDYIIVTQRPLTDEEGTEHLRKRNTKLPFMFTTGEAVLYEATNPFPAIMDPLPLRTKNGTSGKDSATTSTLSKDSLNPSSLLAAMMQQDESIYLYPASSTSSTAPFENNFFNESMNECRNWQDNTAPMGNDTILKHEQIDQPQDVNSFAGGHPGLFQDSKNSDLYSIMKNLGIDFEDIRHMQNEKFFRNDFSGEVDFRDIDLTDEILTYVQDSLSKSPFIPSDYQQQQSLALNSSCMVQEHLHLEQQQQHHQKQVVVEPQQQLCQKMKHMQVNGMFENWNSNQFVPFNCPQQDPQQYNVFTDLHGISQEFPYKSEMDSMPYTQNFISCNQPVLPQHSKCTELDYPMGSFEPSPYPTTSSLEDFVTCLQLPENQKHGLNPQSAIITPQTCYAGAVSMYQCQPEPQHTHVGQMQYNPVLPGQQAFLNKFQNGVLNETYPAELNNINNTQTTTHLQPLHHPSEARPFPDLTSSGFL
Peroxisome proliferator-activated receptor gamma (Homo sapiens), sequence (P37231 whole entry, looked up): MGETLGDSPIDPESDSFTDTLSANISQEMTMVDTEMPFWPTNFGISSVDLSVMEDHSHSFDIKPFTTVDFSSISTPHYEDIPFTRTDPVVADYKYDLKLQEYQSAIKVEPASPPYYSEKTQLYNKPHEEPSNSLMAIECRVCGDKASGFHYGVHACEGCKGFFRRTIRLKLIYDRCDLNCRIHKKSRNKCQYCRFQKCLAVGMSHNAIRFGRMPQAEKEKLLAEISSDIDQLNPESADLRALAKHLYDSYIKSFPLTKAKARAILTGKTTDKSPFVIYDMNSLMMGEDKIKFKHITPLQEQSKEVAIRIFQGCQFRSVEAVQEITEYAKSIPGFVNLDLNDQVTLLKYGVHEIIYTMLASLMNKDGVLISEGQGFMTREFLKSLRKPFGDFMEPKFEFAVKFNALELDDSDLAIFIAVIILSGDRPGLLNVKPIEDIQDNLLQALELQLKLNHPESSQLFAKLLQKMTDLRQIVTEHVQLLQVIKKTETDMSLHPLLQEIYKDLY
Bile acid receptor (Homo sapiens), sequence (Q96RI1 whole entry, looked up): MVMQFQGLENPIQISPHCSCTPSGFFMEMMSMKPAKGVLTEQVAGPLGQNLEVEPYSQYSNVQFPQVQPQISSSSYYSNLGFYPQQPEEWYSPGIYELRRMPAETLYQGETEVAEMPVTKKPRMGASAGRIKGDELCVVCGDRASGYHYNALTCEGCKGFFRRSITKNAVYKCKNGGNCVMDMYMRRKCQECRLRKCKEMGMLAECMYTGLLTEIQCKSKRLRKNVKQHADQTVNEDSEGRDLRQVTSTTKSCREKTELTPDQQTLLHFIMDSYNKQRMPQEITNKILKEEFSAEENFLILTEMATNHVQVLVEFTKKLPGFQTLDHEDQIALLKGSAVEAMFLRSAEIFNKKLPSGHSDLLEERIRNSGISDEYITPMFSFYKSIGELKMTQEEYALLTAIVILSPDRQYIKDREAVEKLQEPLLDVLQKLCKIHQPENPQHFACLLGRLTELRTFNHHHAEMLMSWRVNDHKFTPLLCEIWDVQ
Peroxisome proliferator-activated receptor delta (Homo sapiens), sequence (Q03181 whole entry, looked up): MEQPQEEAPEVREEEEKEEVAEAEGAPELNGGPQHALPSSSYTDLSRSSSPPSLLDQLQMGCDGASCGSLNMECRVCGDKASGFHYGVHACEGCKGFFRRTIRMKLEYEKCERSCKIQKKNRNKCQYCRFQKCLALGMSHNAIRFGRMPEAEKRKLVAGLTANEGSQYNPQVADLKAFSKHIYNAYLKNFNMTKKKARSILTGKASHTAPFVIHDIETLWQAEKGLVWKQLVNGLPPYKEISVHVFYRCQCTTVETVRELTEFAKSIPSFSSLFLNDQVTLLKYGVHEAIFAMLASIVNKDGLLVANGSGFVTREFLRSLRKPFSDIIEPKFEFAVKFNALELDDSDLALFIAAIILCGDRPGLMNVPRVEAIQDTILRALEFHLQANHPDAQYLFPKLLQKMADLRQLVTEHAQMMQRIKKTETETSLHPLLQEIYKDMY

| SMILES | Potency [1] | Potency [2] | Potency [3] | Potency [4] | Potency [5] | Potency [6] | Potency [7] | Potency [8] | Potency [9] | Potency [10] | outcome [11] | Potency [12] | Potency [13] | Potency [14] | Potency [15] | outcome [16] | Potency [17] | Potency [18] | Potency [19] | outcome [20] |
| --- | --- | --- | --- | --- | --- | --- | --- | --- | --- | --- | --- | --- | --- | --- | --- | --- | --- | --- | --- | --- |
| C=CC(=O)NC(C)(C)CC(C)=O | inactive | inactive | inactive | inactive | inactive | inactive | inactive | inactive | inactive | inactive | inactive | inactive | inactive | inactive | inactive | inactive | inactive |  |  |  |
| O=[N+]([O-])O[C@H]1CO[C@H]2[C@@H]1OC[C@H]2O[N+](=O)[O-] | inactive | inactive | inactive | inactive | inactive | inactive | inactive | inactive | inactive | inactive | inactive | inactive | inactive | inactive | inactive |  | inactive | inactive |  |  |
| Cc1ccccc1 | inactive | inactive | inactive | inactive | inactive | inactive | inactive | inactive |  | inactive | inactive | inactive | inactive | inactive | inactive | inactive | inactive |  |  |  |
| c1ccc2c(c1)sc1ccccc12 | inactive | inactive | inactive | inactive |  |  | inactive | inactive | inactive | inactive | inactive | inactive | inactive | inactive | inactive | inactive |  | inactive | inactive | inactive |
| CCC(C)(C)c1ccc(O)c(C(C)(C)CC)c1 | 42.8 µM (active) and 27.3 µM (active) | inactive | inactive | inactive | 24.3 µM (active) and 21.9 µM (active) | inactive | 61.1 µM (active) | 17.2 µM (active) and 17.4 µM (active) |  | 19.3 µM (active) and 19.5 µM (active) | inactive | 17.2 µM (active) and 38.9 µM (active) | inactive | inactive and 24.5 µM (active) | 19.5 µM (active) |  | 12.2 µM (active) and 17.4 µM (active) |  |  |  |
| NCCc1cc(O)c(O)cc1O | inactive | inactive | inactive | inactive | inactive |  | inactive | inactive |  | inactive | inactive | inactive | inactive | inactive | inactive | inactive | inactive |  | inactive |  |
| CCCC1CCCCN1 (configuration not stated) | inactive | inactive | inactive | inactive | inactive | inactive |  | inactive |  | inactive | inactive | inactive | inactive | inactive | inactive |  |  |  | inactive |  |
| CCCBr | inactive | inactive | inactive | inactive | inactive | inactive | inactive | inactive | inactive | inactive |  | inactive |  | inactive | inactive |  | inactive | inactive |  | inactive |
| CCN(C(C)=O)c1cccc(-c2ccnc3c(C#N)cnn23)c1 | inactive | inactive | inactive | inactive | inactive | inactive | inactive | inactive | inactive | inactive |  | inactive |  | inactive | inactive | inactive | inactive |  |  | inactive |
| CCOP(=O)(SC(C)CC)N1CCSC1=O (configuration not stated) | inactive | inactive | inactive | inactive | inactive |  | inactive | inactive |  | inactive | inactive | inactive | inactive | inactive | inactive |  | inactive |  | inactive |  |
| C[N+](C)(C)CC1CO1 (configuration not stated) | inactive | inactive | inactive | inactive | inactive | inactive | inactive | inactive | inactive | inactive | inactive | inactive | inactive | inactive | inactive |  |  |  |  |  |
| CCCC[N+]1(C)[C@@H]2CC(OC(=O)[C@H](CO)c3ccccc3)C[C@H]1[C@@H]1O[C@@H]12 (some centres not stated) | inactive | inactive | inactive | inactive | inactive | inactive | inactive | inactive | inactive | inactive |  | inactive | inactive | inactive | inactive |  |  | inactive |  | inactive |
| CC1(C)CC(=O)CC(C)(C)N1[O] | inactive | inactive | inactive | inactive | inactive | inactive | inactive | inactive | inactive | inactive |  | inactive | inactive | inactive | inactive | inactive | inactive | inactive |  | inactive |
| Cc1nc(N(C)C)nc(OC(=O)N(C)C)c1C | inactive | inactive | inactive | inactive | inactive |  |  | inactive | inactive | inactive | inactive | inactive | inactive | inactive | inactive | inactive | inactive | inactive | inactive | inactive |
| CCc1ccccc1N | inactive | inactive | inactive | inactive |  |  | inactive | inactive |  | inactive |  |  | inactive | inactive | inactive | inactive | inactive |  | inactive |  |
| CC(O)CN1CCN(CC(=O)[O-])CCN(CC(=O)[O-])CCN(CC(=O)[O-])CC1.[Gd+3] (configuration not stated) | inactive | inactive | inactive | inactive | inactive | inactive | inactive | inactive | inactive | inactive | inactive | inactive | inactive | inactive | inactive | inactive | inactive | inactive |  | inactive |
| CC(C)CCON=O | inactive | inactive | inactive | inactive | inactive | inactive |  | inactive |  | inactive |  | inactive | inactive | inactive | inactive | inactive |  |  | inactive |  |
